Test results from paper PMC7862700, “An all-to-all approach to the identification of sequence-specific readers for epigenetic DNA modifications on cytosine”.

Columns and labels:
Experiment in all cases: DAPPL (digital affinity profiling via proximity ligation, sequencing); 10 mM Tris-HCl pH 7.5, 50 mM NaCl, 1 mM DTT, 4% glycerol, room temperature, 30 min; GST-TFs on glutathione beads, 16-mer random dsDNA library, 0.1% formaldehyde crosslink after washing; high values mean tight binding
Settings in all cases: protein: recombinant; tags: N-terminal GST; dsDNA, one strand shown
FEV = target: T1, FEV (Homo sapiens, UniProt Q99581 1-238)
T1 sequence: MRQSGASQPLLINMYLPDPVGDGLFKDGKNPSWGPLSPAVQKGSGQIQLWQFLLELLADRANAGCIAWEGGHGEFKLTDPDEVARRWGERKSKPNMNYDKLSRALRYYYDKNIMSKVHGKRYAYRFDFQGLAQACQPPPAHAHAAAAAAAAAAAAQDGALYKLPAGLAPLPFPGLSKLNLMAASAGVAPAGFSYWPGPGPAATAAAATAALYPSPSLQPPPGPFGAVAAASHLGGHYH
In short: (§1)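 A tag-only sample was pooled with DNA-barcoded human transcription factors that had been expressed in yeast as GST fusions and captured on glutathione beads. The pools were incubated for 30 min at room temperature with 200 nmole of a random double-stranded 16-mer DNA library in Tris/NaCl/DTT/glycerol buffer, then washed, crosslinked with 0.1% formaldehyde, proximity-ligated (BsaI/T4 ligase, 1 h, 37 °C), PCR-amplified and sequenced on an Illumina NextSeq500. Binding signal is each hexamer's read frequency for a factor divided by its frequency for the tag-only sample.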

ETV5 = ETV5 (Homo sapiens, UniProt P41161 1-510)
In short: as §1

SPIC = target: T2, SPIC (Homo sapiens, UniProt Q8N5J4 1-248)
T2 sequence: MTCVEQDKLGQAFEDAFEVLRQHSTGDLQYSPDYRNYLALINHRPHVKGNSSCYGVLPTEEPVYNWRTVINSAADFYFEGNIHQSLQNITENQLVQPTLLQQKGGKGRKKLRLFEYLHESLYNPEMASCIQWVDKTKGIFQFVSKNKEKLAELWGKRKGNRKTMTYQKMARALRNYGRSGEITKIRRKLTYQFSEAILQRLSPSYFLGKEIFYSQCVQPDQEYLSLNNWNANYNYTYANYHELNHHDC
In short: as §1

ELF4 = ELF4 (Homo sapiens, UniProt Q99607 1-663)
In short: as §1

ELK4 = target: T3, ELK4 (Homo sapiens, UniProt P28324-2 1-405)
T3 sequence: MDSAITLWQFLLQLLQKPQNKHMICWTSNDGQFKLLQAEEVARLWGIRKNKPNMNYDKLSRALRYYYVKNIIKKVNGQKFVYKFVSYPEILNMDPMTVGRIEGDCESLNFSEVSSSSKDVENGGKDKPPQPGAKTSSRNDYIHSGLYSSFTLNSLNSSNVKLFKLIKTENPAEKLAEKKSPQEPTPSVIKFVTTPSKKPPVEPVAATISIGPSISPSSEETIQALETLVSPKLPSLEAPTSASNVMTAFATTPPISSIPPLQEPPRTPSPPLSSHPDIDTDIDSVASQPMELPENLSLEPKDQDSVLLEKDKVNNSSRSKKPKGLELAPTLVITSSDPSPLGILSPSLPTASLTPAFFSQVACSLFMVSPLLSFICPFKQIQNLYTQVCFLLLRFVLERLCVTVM
In short: as §1

ETV2 = target: T4, ETV2 (Homo sapiens, UniProt O00321 1-342)
T4 sequence: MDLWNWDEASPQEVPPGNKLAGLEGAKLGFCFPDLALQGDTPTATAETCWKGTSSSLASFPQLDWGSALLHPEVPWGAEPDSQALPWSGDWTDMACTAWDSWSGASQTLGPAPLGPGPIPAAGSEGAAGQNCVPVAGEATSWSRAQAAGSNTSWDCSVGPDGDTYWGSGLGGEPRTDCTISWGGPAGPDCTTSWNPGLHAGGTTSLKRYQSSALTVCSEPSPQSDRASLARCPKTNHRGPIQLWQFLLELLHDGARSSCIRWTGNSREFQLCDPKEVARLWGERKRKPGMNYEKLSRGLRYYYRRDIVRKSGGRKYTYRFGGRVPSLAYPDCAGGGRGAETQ
In short: as §1

ELF3 = target: T5, ELF3 (Homo sapiens, UniProt P78545 1-371)
T5 sequence: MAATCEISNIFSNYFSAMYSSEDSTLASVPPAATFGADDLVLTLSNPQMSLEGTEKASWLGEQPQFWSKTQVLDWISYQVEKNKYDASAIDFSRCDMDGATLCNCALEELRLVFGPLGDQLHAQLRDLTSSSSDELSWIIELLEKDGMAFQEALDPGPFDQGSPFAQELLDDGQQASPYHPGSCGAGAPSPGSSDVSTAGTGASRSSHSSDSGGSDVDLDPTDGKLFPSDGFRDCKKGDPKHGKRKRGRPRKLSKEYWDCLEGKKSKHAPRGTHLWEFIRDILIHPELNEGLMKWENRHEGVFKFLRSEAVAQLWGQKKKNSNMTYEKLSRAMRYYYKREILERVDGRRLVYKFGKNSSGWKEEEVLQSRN
In short: as §1

CRX = CRX (Homo sapiens, UniProt O43186 1-299)
In short: as §1

ETV1 = ETV1 (Homo sapiens, UniProt P50549 1-477)
In short: as §1

ERF = target: T6, ERF (Homo sapiens, UniProt P50548 1-548)
T6 sequence: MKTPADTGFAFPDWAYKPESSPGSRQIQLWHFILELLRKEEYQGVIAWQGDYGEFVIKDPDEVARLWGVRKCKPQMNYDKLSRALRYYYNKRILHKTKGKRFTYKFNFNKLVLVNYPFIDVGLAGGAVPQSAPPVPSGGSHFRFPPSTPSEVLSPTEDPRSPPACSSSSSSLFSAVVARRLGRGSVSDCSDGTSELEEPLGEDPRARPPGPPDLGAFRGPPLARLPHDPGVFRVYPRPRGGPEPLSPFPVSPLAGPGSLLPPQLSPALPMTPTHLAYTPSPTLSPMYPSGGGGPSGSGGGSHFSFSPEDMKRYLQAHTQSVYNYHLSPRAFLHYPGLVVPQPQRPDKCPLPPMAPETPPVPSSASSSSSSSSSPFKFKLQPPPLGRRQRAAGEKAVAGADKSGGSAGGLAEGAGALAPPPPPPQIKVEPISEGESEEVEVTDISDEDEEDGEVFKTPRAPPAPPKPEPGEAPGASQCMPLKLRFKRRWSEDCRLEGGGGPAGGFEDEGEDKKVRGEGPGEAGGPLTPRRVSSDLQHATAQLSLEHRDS
In short: as §1

ETV3L = target: T7, ETV3L (Homo sapiens, UniProt Q6ZN32 1-361)
T7 sequence: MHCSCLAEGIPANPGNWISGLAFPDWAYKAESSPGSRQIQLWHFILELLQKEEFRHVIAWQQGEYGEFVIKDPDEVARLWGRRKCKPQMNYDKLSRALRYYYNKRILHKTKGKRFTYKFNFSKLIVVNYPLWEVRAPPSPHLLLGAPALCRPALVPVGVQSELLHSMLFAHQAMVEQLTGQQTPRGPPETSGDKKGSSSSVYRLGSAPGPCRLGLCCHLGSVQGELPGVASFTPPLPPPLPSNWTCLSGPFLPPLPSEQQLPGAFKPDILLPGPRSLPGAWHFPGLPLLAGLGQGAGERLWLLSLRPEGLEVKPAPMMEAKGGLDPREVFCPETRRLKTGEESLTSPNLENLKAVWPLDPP
In short: as §1

ETS2 = target: T8, ETS2 (Homo sapiens, UniProt P15036 1-469)
T8 sequence: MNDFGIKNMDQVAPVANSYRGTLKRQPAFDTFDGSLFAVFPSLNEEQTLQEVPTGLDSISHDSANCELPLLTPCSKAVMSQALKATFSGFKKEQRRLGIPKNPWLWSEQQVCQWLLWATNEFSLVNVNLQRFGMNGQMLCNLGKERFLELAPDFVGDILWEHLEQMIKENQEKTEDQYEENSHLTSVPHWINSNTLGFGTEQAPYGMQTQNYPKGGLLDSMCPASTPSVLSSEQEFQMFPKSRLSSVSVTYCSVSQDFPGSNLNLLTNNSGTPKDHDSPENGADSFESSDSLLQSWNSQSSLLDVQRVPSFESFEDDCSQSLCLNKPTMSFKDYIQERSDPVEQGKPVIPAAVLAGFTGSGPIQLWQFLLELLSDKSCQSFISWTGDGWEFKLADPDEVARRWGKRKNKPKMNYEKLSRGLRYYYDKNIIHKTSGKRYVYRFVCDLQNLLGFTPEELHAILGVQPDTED
In short: as §1

SPDEF = target: T9, SPDEF (Homo sapiens, UniProt O95238 1-335)
T9 sequence: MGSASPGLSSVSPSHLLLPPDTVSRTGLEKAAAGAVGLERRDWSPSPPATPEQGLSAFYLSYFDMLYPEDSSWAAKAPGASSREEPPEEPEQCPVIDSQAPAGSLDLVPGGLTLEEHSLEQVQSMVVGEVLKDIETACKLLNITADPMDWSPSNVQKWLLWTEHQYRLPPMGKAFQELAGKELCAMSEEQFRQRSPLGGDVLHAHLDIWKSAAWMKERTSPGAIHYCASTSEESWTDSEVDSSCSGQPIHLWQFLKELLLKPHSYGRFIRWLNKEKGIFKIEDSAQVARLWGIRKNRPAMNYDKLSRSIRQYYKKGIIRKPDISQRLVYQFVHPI
In short: as §1

ETV7 = target: T10, ETV7 (Homo sapiens, UniProt Q9Y603 1-341)
T10 sequence: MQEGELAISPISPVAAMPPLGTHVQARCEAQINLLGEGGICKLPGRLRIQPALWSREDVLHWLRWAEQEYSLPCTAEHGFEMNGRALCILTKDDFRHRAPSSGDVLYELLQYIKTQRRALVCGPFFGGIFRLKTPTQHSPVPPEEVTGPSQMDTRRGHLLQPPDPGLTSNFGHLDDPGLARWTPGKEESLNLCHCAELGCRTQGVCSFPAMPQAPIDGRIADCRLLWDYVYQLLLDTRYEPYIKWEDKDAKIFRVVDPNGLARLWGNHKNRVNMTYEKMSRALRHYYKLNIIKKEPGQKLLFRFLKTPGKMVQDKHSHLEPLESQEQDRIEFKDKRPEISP
In short: as §1

ELF5 = target: T11, ELF5 (Homo sapiens, UniProt Q9UKW6-2 1-255)
T11 sequence: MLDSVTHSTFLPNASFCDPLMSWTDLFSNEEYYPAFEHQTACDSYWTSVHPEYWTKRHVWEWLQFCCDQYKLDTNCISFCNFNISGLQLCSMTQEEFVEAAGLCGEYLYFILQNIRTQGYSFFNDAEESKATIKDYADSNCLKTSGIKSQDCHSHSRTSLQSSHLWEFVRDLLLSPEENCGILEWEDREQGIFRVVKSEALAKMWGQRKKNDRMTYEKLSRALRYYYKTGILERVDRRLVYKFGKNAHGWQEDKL
In short: as §1

ETV3 = target: T12, ETV3 (Homo sapiens, UniProt P41162-2 1-143)
T12 sequence: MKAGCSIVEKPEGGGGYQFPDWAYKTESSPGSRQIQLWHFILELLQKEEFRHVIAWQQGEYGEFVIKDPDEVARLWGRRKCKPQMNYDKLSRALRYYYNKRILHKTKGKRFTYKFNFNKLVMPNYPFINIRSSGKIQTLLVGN
In short: as §1

ETV6 = ETV6 (Homo sapiens, UniProt P41212 1-452)
In short: as §1

Chain of CRX (O43186 whole entry): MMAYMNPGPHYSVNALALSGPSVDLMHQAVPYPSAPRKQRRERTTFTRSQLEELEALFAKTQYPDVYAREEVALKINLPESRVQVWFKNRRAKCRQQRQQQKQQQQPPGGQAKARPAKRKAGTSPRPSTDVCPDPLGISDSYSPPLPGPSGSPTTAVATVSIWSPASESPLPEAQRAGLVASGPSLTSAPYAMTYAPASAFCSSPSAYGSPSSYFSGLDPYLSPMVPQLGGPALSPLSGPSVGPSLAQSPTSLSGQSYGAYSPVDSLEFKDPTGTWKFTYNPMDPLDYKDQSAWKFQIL
Chain of ETV5 (P41161 whole entry): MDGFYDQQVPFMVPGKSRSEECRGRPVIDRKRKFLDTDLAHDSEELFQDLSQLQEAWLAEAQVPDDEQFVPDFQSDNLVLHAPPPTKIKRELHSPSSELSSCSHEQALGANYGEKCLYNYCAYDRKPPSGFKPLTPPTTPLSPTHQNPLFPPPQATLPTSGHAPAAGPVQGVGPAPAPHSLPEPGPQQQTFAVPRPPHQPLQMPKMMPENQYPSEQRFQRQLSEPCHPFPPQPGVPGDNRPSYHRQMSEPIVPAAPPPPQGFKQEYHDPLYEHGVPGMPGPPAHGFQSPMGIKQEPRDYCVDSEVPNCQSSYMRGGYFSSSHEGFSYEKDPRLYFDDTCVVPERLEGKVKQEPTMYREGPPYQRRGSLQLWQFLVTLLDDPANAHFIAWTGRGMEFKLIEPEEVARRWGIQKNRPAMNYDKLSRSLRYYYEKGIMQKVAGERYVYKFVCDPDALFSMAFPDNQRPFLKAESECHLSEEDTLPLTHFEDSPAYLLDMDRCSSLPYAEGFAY
Chain of ETV1 (P50549 whole entry): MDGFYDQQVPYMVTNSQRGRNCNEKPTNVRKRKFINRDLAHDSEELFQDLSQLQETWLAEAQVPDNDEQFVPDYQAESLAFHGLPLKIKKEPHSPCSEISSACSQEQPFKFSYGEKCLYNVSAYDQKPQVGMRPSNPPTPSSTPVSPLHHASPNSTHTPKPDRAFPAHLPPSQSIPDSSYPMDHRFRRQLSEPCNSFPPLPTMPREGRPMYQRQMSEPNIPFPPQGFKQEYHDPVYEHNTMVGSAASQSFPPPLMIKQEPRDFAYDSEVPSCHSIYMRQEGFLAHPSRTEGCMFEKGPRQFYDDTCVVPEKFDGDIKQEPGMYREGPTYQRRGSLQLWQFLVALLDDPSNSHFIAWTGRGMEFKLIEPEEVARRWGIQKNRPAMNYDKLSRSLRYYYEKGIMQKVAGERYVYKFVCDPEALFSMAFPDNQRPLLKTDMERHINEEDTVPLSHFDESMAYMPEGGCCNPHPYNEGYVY
Chain of ETV6 (P41212 whole entry): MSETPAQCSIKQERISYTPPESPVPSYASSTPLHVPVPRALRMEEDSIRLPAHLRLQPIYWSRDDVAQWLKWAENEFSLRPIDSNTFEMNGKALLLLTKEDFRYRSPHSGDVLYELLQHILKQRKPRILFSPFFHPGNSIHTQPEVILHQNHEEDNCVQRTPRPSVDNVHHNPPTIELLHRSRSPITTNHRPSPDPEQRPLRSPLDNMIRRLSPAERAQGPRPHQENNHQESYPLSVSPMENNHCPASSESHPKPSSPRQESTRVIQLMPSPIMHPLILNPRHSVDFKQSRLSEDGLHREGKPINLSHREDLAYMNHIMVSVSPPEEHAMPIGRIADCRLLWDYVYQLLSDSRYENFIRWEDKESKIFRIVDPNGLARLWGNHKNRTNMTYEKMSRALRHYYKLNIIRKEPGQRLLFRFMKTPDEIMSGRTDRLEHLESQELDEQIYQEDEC
Chain of ELF4 (Q99607 whole entry): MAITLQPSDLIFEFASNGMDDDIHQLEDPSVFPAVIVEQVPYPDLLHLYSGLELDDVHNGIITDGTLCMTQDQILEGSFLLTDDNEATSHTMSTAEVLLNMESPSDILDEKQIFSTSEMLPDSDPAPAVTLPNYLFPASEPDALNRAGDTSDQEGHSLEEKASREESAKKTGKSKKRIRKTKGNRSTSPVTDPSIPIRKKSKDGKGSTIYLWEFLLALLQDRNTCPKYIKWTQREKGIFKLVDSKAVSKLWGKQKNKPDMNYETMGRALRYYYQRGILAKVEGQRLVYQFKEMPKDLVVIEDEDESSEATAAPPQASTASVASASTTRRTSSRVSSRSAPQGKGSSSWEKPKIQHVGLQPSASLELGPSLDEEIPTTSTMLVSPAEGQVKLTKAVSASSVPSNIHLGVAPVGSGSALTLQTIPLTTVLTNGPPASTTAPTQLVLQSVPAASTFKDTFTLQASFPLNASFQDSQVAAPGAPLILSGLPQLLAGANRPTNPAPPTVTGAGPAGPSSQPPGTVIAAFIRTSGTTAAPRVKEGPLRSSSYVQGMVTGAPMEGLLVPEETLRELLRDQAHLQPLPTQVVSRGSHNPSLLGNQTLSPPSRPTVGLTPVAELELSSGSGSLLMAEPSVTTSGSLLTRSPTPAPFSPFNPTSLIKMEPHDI

Sequence	binding signal (FEV)	binding signal (ETV5)	binding signal (SPIC)	binding signal (ELF4)	binding signal (ELK4)	binding signal (ETV2)	binding signal (ELF3)	binding signal (CRX)	binding signal (ETV1)	binding signal (ERF)	binding signal (ETV3L)	binding signal (ETS2)	binding signal (SPDEF)	binding signal (ETV7)	binding signal (ELF5)	binding signal (ETV3)	binding signal (ETV6)
ACCCCG	1.25 fold enrichment (6-mer frequency, TF over GST control)	1.27 fold enrichment (6-mer frequency, TF over GST control)	1.38 fold enrichment (6-mer frequency, TF over GST control)	1.33 fold enrichment (6-mer frequency, TF over GST control)	1.29 fold enrichment (6-mer frequency, TF over GST control)	1.21 fold enrichment (6-mer frequency, TF over GST control)	1.22 fold enrichment (6-mer frequency, TF over GST control)	1.02 fold enrichment (6-mer frequency, TF over GST control)	1.22 fold enrichment (6-mer frequency, TF over GST control)	1.26 fold enrichment (6-mer frequency, TF over GST control)	1.33 fold enrichment (6-mer frequency, TF over GST control)	1.25 fold enrichment (6-mer frequency, TF over GST control)	1.15 fold enrichment (6-mer frequency, TF over GST control)	1.02 fold enrichment (6-mer frequency, TF over GST control)	1.21 fold enrichment (6-mer frequency, TF over GST control)	1.11 fold enrichment (6-mer frequency, TF over GST control)	1.16 fold enrichment (6-mer frequency, TF over GST control)
CCTCGG	1.07 fold enrichment (6-mer frequency, TF over GST control)	1.2 fold enrichment (6-mer frequency, TF over GST control)	1.1 fold enrichment (6-mer frequency, TF over GST control)	1.25 fold enrichment (6-mer frequency, TF over GST control)	1.24 fold enrichment (6-mer frequency, TF over GST control)	1.24 fold enrichment (6-mer frequency, TF over GST control)	1.3 fold enrichment (6-mer frequency, TF over GST control)	1.02 fold enrichment (6-mer frequency, TF over GST control)	1.28 fold enrichment (6-mer frequency, TF over GST control)	1.23 fold enrichment (6-mer frequency, TF over GST control)	1.23 fold enrichment (6-mer frequency, TF over GST control)	1.23 fold enrichment (6-mer frequency, TF over GST control)	1.04 fold enrichment (6-mer frequency, TF over GST control)	1.11 fold enrichment (6-mer frequency, TF over GST control)	1.2 fold enrichment (6-mer frequency, TF over GST control)	1.05 fold enrichment (6-mer frequency, TF over GST control)	1.24 fold enrichment (6-mer frequency, TF over GST control)
